High-throughput results deposited in PubChem by National Center for Advancing Translational Sciences (NCATS).
Shown are actives, neighbours in structure and some others; about 19% of the full set was active somewhere.
SARS PLP yeast – qHTS of Yeast-based Assay for SARS-CoV PLP; AID 485353, 2010; actives 0.19% (n = 330,000); Potency, µM (doses to about 32.9 µM), inactives show top-dose activity, positive = growth rescue, usual class: activators; S. cerevisiae expressing SARS-CoV PLpro, growth rescue; calls by dose curve; further: potency means the concentration at half of the fitted maximal effect; 0% is about no effect; nearly all actives have a fitted effect of over 55% in size
Cycloheximide cs – Cycloheximide Counterscreen for Small Molecule Inhibitors of Shiga Toxin | cell reporter, cycloheximide protein synthesis inhibition counterscreen | max response, % | actives 12% (n = 300,000) | AID 2314, 2010; in the data active means max response mostly above about 13%, no sharp cut-off; inactive means mostly below about 14%; further: read at 38.3 µM for the half of the compounds with a filed dose; 0% is about no effect
AMA1 RON2 block – qHTS for Inhibitors of AMA1-RON; Towards Development of Antimalarial Drug Lead: Primary Screen | Plasmodium falciparum AMA1 (3D7) - RON2 peptide interaction | AlphaScreen AMA1-biotinylated RON2 peptide binding | Potency, µM (top dose mostly 58.2 µM), for inactives: at the top dose activity change, negative = inhibition, usual class: inhibitors | actives 0.2% (n = 360,000) | AID 720542, 2013;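 further: potency means the concentration at half of the fitted maximal effect; 0% = vehicle wells and -100% = peptide control; nearly all actives have a fitted effect of over 45% in size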
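AMA1 (3D7) with his tag at 25 nM final met compounds first, then biotinylated RON2 peptide at 25 nM; detection used donor plus acceptor beads, 10 µg/mL apiece, read by AlphaScreen after 30 min at room temperature.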
Pf growth 96h – Primary qHTS for delayed death inhibitors of the malarial parasite plastid, 96 hour incubation. P. falciparum luciferase reporter growth, 96 h. Potency, µM (doses to about 28.7 µM), without a hit: at the top dose activity change, negative = inhibition, hits mostly inhibitors. AID 504834, 2011. actives 6.9% (n = 320,000); further: potency means the concentration at half of the fitted maximal effect; on the % scale 0 is the no-effect control and ±100 the full control effect
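Compounds incubated with erythrocytes infected by luciferase-expressing P. falciparum (2% hematocrit, 0.05% parasitemia final) for 96 hours, 37 C in 5% CO2. Growth inhibition scored as decreased luciferase luminescence.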
Shiga inhibitor – A qHTS for Small Molecule Inhibitors of Shiga Toxin. Vero cells, Shiga toxin protein synthesis inhibition reporter. inhibition, % at 38.7 µM. actives 9.2% (n = 290,000). AID 2315, 2010; in the data active means inhibition mostly above about 28%, no sharp cut-off; inactive means mostly below about 43%; further: 0% is about no effect
Pf growth 48h – Primary qHTS for delayed death inhibitors of the malarial parasite plastid, 48 hour incubation; P. falciparum luciferase growth in erythrocytes, 48 h; Potency, µM (titrated, usually from 28.7 µM), without a hit: top-dose activity change, negative = inhibition, actives largely listed as inhibitors; actives 5.9% (n = 310,000); AID 504832, 2011; further: potency means the concentration at half of the fitted maximal effect; on the % scale 0 is the no-effect control and ±100 the full control effect
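First compound was added to culture medium, then infected red cells at 0.1% parasitemia and 2% hematocrit (final). After incubation at 37 C under 5% CO2, luciferase detection reagent was dispensed and light output recorded.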
* = called active by the depositor; i = inactive; ? = inconclusive; . = not tested or not shown; ! = not active in a repeat; [ ] = dose if it differs, or a comment. Unless noted, the call rests on the fitted dose curve; in most records, active means well fitted curve in the direction sought with a large enough effect; inconclusive means small, poorly fitted or top-dose-only effect, or another doubt; inactive means no such curve, though single readings can be large; an effect the other way counts as inactive or inconclusive.

SMILES	SARS PLP yeast	Cycloheximide cs	AMA1 RON2 block	Pf growth 96h	Shiga inhibitor	Pf growth 48h
CC1(C)Cc2cccc(OC(=O)NCCc3ccc(F)cc3)c2O1	.	.	4.9%	.	.	.
O=C(Cc1ccccc1)Nc1ccc2[nH]ncc2c1	2.3%	20.7*	-0.8%	?	22.5	?
C=CCN(CC=C)C(=O)c1cc2ccccc2c(=O)o1	20.1%	7.2	-12.3%	-16.7%	8.3	2.5%
CC1CC(C)CN(C(=O)c2ccc(NS(=O)(=O)c3ccc4[nH]c(=O)[nH]c4c3)cc2)C1 (configuration not stated)	-5.7%	.	-2.5%	?	.	?
COc1cccc(C(=O)N2CCOCC2)c1	0.1%	-3.5	-9.0%	?	-18.9	3.6%
O=C(NC1CCN(CCc2c[nH]c3ccccc23)CC1)c1ccccc1	-1.6%	4.6	0.7%	12µM*	-10.9	15.1µM*!
CC1=NOC(=O)/C1=C\c1ccc(-c2ccccc2Br)o1	-15.4%	-7.5	?	14.7µM*	-9.1	5.4%
Nc1nc(-c2ccc(Cl)cc2)nn1C(=O)c1cccs1	-1.7%	-2.3	-15.6%	13.1µM*	-14.9	18.8%
CCc1ccc2c(CN3CCN(S(=O)(=O)c4cccs4)CC3)cc(=O)oc2c1	-4.9%	-2.5	-7.4%	?	-11.9	?
O=C(COC(=O)CCc1ccc(S(=O)(=O)N2CCOCC2)cc1)NC1CCCCCC1	-18.1%	-5.4	-11.4%	-3.0%	-1.9	2.2%
Cc1cc(C)c(S(=O)(=O)N2CCN(C(=O)C(C)Cn3cncn3)CC2)c(C)c1 (configuration not stated)	16.9%	-7.4	2.9%	-4.7%	-4.2	-2.3%
C=Cc1ccc(C(=O)NC2CCCN(Cc3ccccc3F)C2)cc1 (configuration not stated)	1.0%	-2.4	1.0%	?	-6.1	0.4%
O=C(/C=C/c1ccc(F)cc1)N1CCc2ccccc2C1	3.4%	.	-2.9%	37.8%	.	63.2%
COc1ccc(Br)c(-c2nnc(CS(=O)(=O)c3ccccc3)o2)c1	-1.6%	36.0*	-8.9%	29.1%	88.7*	82.4%
COC(=O)[C@]12CCCCC=C1N(Cc1ccc(Cl)cc1Cl)C(=O)[C@H](CC(=O)NCCc1ccccc1OC)C2	.	.	-7.1%	.	.	.
O=C(NNC(=O)c1ccccc1OCc1ccccc1Cl)c1csc(N2CCOCC2)n1	-0.2%	10.1*	125.0%	?	14.4	?
CCOC(=O)N1CCC(NC(=O)c2cc(S(=O)(=O)N3CCCC3)cn2C)CC1	1.4%	-2.5	11.9%	0.415µM*	-15.8	7.38µM*
O=C(CNC1CCCC1)Nc1ccc(N2CCCCCC2)cc1	1.4%	56.4*	?	21.6%	82.8*	-24.5%
CCn1cc(C(=O)Nc2ccccc2C(=O)OC)c(=O)c2ccc(C)nc21	-3.9%	50.6*	.	-26.3%	144.7*	i
CN(CC(=O)Nc1ccc(N2CCOCC2)cc1)C(=O)CCNC(=O)c1ccc(Br)cc1	-6.0%	.	-12.1%	-1.5%	.	-11.1%
CCCOC(=O)CN1C(=O)c2ccc(C(=O)OCCC)cc2C1=O	1.9%	-1.2	0.0%	.	-10.7	2.8%
COc1ccc(-c2nnc(SCC(=O)Nc3cc(C)on3)o2)cc1	-1.3%	32.9*	114.5%	?	44.0*	8.1%
CCCC(=O)N(CCN1CCOCC1)c1nc2c(F)cc(F)cc2s1	-1.2%	8.2	-5.3%	42.0%	26.5	57.1%
CCN(CC)S(=O)(=O)c1ccc(C(=O)Nc2nnc(CSC)o2)cc1	1.0%	-2.6	18.2%	?	-1.8	?
CC(C)NC(=O)c1c(O)c2ccccc2[nH]c1=O	-0.5%	13.5	47.4%	4.15µM*	-4.2	10.4µM*
SMILES	SARS PLP yeast	Cycloheximide cs	AMA1 RON2 block	Pf growth 96h	Shiga inhibitor	Pf growth 48h
CCOC(=O)N1CCN(C(=O)C(=O)NNC(=O)COc2ccc(Cl)cc2)CC1	12.5%	-2.8	48.0%	-14.0%	-7.4	6.6%
Clc1ccc(-c2cn3c(n2)SCC3)cc1	-3.8%	38.3*	10.7%	?	161.8*	i
COc1ccc(COc2ccccc2C(N)=O)cc1F	-14.2%	33.2*	-16.4%	37.0%	66.1*	84.6%
COc1ccc(CCNCc2ccc(OCC(=O)N3CCCCC3)c(OC)c2)cc1OC	0.2%	-2.2	4.6%	-5.6%[5.75 µM]	1.0	-16.7%
O=C1/C(=C/c2ccccc2)NC(=S)N1C(c1ccccc1)c1ccccc1	2.1%	-2.4	61.0%	.	-2.1	11.7µM*
CC(C)(C)c1ccc(C(=O)NC2CCN(Cc3ccccc3)CC2)cc1	-0.6%	-3.7	-2.6%	3.29µM*	-8.2	?
O=C(NCc1ccccc1)c1nc(-c2cccs2)no1	0.0%	17.3	11.3%	?	38.0	-22.1%[5.75 µM]
Cc1ccc(S(=O)(=O)N(C)C[C@H]2Oc3ncc(Br)cc3C(=O)N([C@H](C)CO)C[C@@H]2C)cc1	.	.	6.0%	.	.	.
CCN(CCS(=O)(=O)c1ccc(Cl)cc1)Cc1nc2ccccc2c(=O)[nH]1	21.3%	.	12.5%[11.6 µM]	.	.	.
CC1CCC(NC(=O)CCCn2sc3ccccc3c2=O)CC1 (configuration not stated)	-14.7%	22.2*	-2.1%	8.5%	11.4	47.6%
Cc1ccc(OCCNC(=O)c2ccccc2SCC(=O)N2CCCC2)cc1	4.2%	.	24.5%	?	.	?
COc1cc(C(N)=O)ccc1OCc1ccccc1	.	24.0	3.1%	5.5%	84.9	61.6%
COC(=O)/C=C1\SC(=NC(=O)c2ccc(-c3ccccc3)cc2)NC1=O	6.6%	.	8.3%	.	.	.
CCOC(=O)c1cnc2c(-c3ccc(Cl)cc3)cnn2c1C	-0.6%	14.1*	2.7%	?	31.9	83.6%
COc1ccccc1C(=O)Nc1nnc(SCC(=O)NCC2CCCO2)s1 (configuration not stated)	0.5%	40.3*	-15.9%	75.4%	114.7*	184.9%
CCN1CC2=C(OC(N)=C(C#N)C2c2ccccc2)/C(=C\c2ccccc2)C1 (configuration not stated)	-3.4%	4.2	-4.2%	.	-8.0	10.4µM*
N#C/C(=N\Nc1ccc(S(=O)(=O)N2CCOCC2)cc1)C(N)=S	-0.2%	-1.1	94.5%	?	1.0	14.7µM*
Cc1c(C(=O)NCC(C)C)sc2nc(-c3ccc(F)cc3)cn12	-2.3%	20.6*	13.1%	28.7%	23.1	41.2%
OC(c1cc(-c2ccc(Cl)cc2)nc2ccccc12)C1CCCCN1 (configuration not stated)	0.9%	1.1	0.0%	0.0522µM*	-5.8	0.037µM*
